Hits are enriched below; roughly 2.8% of the tested compounds scored in any of these assays.
Platelet DG rel – inhibitors of platelet dense granule secretion, primary screen, cell-based, MLPCN, human platelets; inhibition, %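 (compounds screened at 7.5 µM in platelet-rich plasma)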; AID 1663, 2009; human platelet-rich plasma, SFLLRN dense granule ATP release, luminescence; actives 0.22% (n = 300,000);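 active = mean replicate score, as percent of positive control, at or above 50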
SENP7 block – SENP7 protease inhibitors, primary screen, biochemical, luminescence, uHTS; recombinant SENP7, Z-RLRGG-aminoluciferin luminescence, 40 min; inhibition, % at 5 µM; actives 1.5% (n = 330,000); AID 434973, 2010;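 active = inhibition above about 50% at the single test dose, limit read from the data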;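 note: plate controls were DMSO with enzyme for no effect and no enzyme buffer wells for full effect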
SENP6 inh – SENP6 protease inhibitors, primary screen, biochemical, luminescence, uHTS. Recombinant SENP6 catalytic domain, aminoluciferin luminescence. inhibition, % at 10 µM. AID 2599, 2010. Sentrin-specific protease 6 (Homo sapiens), Q9GZR1. actives 1.8% (n = 330,000);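 active = inhibition above about 50% at the single tested dose, limit read from the data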;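 note: plate controls were DMSO wells with enzyme for no effect and DMSO wells lacking enzyme for full effect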
Target sequence (Q9GZR1 628-1112 limits assumed): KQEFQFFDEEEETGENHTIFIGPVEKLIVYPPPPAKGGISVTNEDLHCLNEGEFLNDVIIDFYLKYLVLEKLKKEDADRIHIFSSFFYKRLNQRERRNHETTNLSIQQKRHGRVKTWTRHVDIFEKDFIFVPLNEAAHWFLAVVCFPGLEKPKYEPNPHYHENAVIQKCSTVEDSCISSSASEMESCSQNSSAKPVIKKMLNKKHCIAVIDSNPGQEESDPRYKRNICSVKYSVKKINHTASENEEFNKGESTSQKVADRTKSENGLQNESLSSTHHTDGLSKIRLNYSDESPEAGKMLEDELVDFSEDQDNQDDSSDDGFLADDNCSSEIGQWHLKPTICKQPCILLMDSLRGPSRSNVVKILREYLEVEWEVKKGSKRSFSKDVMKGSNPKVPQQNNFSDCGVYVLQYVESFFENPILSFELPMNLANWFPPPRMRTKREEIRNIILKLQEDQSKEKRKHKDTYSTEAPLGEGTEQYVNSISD
SENP8 block-1 – SENP8 protease inhibitors, primary screen, biochemical, luminescence | Sentrin-specific protease 8 (Homo sapiens), Q96LD8 | inhibition, % at 10 µM | actives 1.2% (n = 330,000) | purified SENP8, Z-RLRGG-aminoluciferin cleavage; in the data active = inhibition above about 50%
SENP8 block-2 – human SENP8 protease inhibitors, primary screen, biochemical, fluorescence, Nedd8 protein substrate, uHTS; AID 602440, 2012; recombinant SENP8; inhibition, % at 20 µM; actives 0.64% (n = 360,000); in the data active = inhibition mostly above about 40%, no sharp cut-off; inactive = mostly below about 27%
HSP90 inh – HSP90 inhibitors, primary screen, cell lysate, luminescence; actives 0.91% (n = 290,000); Rabbit reticulocyte lysate, luciferase refolding luminescence, 3 h; inhibition, % at 5.6 µM;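 active = inhibition above the screen-wide mean plus 3 SD, computed separately per campaign, cut at about 16% in these data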;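 note: 0% = DMSO wells and 100% = 60 µM geldanamycin wells; inhibitors lower the luminescence because luciferase stays unfolded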
HSP90 inh confirm – HSP90 inhibitors, confirmation, cell lysate, luminescence. shares compounds with HSP90 inh. rabbit reticulocyte lysate, luciferase refolding luminescence, 3 h. inhibition, % at 5.9 µM. actives 64% (n = 2,300). AID 1846, 2009; in the data active = inhibition above about 18%;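 note: 0% = vehicle wells and 100% = reference inhibitor wells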
luciferase ctr – firefly luciferase inhibitors, HSP90 counter-screen, confirmation, artefact control for HSP90 inhibitor project, biochemical, luminescence, triplicate; shares compounds with HSP90 inh; purified native firefly luciferase; inhibition, % at 5.9 µM; actives 48% (n = 2,300);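 active = inhibition above the mean inhibition of all tested sample wells plus 3 SD, cut at about 10% in these data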;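 note: 0% = DMSO with luciferase and 100% = wells lacking luciferase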
An asterisk follows results filed as active; / = no result shown.

SMILES	Platelet DG rel	SENP7 block	SENP6 inh	SENP8 block-1	SENP8 block-2	HSP90 inh	HSP90 inh confirm	luciferase ctr
Cc1ccc(C(=O)CN2/C(=C(\O)c3ccccc3)C(=O)c3ccccc3S2(=O)=O)c(C)c1	8	11	4	0	23	40*	14	0
O=C(Nc1ncc([N+](=O)[O-])s1)c1cccc([N+](=O)[O-])c1	35	101*	96*	97*	29	16*	60*	34*
COCCNC(=O)C1CCCN(C(=O)c2cc(-c3cccs3)oc2C)CC1 (stereo unspecified)	/	/	/	/	0	/	/	/
COc1cccc(C(=S)N2CCCC2)c1OC	-3	3	-1	-6	28	1	/	/
CCOc1ccc(N2C(=O)CC(NCCNc3ccc([N+](=O)[O-])cn3)C2=O)cc1 (stereo unspecified)	8	-3	14	1	27	24*	-8	-10
CCc1noc(C)c1C(=O)OCC(=O)c1ccccc1OC	10	2	-12	-9	1	-2	/	/
C=CCn1c(=O)c(CCC(=O)Nc2ccc(N3CCOCC3)cc2)nc2cc(C(F)(F)F)ccc21	3	-10	-4	-12	12	3	/	/
O=C(N/N=C/c1cccnc1)NC12CC3CC(CC(C3)C1)C2	-1	-8	-12	4	8	32*	6	1
CC(C)c1ccccc1OCC(=O)NCC(c1cccs1)N1CCOCC1 (stereo unspecified)	14	10	-1	4	6	24*	0	-5
CC(=NOC(=O)C1CCCCC1)c1nccs1	/	/	/	/	9	/	/	/
COc1cc(/C=N/NS(=O)(=O)c2ccc(C)c([N+](=O)[O-])c2)ccc1O	6	3	12	4	11	4	/	/
O=C(CSc1nc(-c2ccccc2)nc2ccccc12)Nc1nccs1	-8	6	-14	-5	9	22*	6	2
Cc1ccc(OCC(O)CNS(=O)(=O)c2ccccc2C(=O)O)cc1 (stereo unspecified)	-4	9	-6	-3	26	3	/	/
CC(C)OP(=O)(c1ccc(N(C)C)cc1)C(O)c1ccc(N(C)C)cc1 (stereo unspecified)	-1	-2	17	-5	24	30*	-5	-7
COc1ccccc1NC(=O)O/N=C(\N)c1ccccc1	10	-4	-15	-5	14	17*	-1	-13
CCOc1ccc(OCc2cccc(C(=O)N/N=C/c3cccnc3)c2)cc1	14	-5	-21	-14	2	31*	23*	-4
CC(/C=C1\SC(=S)N(CCC(=O)Nc2cccc(C(=O)O)c2)C1=O)=C\c1ccccc1	-2	5	-2	5	17	2	/	/
Cc1nnc(N/N=C/c2ccccc2O)n1N	7	6	1	-7	32	58*	-4	-18
OC[C@@H]1CN(Cc2ccccc2)C[C@H](n2ccc3c(N4CCCC4)ncnc32)O1	/	/	/	/	17	/	/	/
O=C(O)C1Cc2ccccc2CN1C(=O)c1ccccc1 (stereo unspecified)	-10	5	-2	-2	12	1	/	/
O=C(c1cncs1)N1CCCC(CNS(=O)(=O)c2cccs2)C1 (stereo unspecified)	3	-5	-17	-8	6	0	/	/
COc1ccc(Cc2nnc(SCC(=O)Nc3ccc(N4CCOCC4)cc3)o2)cc1	-3	-7	-19	7	15	-3	/	/
C[n+]1nc(Nc2ccccc2)sc1-c1ccc(O)cc1	0	-5	-10	-8	17	17*	-8	-9

Screens as filed in PubChem BioAssay.
